Experimental data from PubChem BioAssay.
Calls of active or inactive are those of the source. Unless noted, the rule behind the calls is not given here.

Columns and labels:
[1] = system: Wnt5a (protein binding on small-molecule microarray); assay: Wnt5a binders on small-molecule microarray, primary screen, biophysical, 635/667 nm fluorescence (AID 1142); settings: 635 nm fluorescence, higher = more signal;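 note: fluorescence read at 667 nm with signal to noise per printed feature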
[2] = cell viability in Huh7 cells, primary screen, cytotoxicity control for HCV replication inhibitor project, CellTiter-Glo luminescence, basal, 48 h (AID 1143); settings: Huh7 HCV replicon, higher = more signal, called active from +8 up or from −8 down;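 note: Huh7 hepatoma cells carrying a hepatitis C replication reporter with no stimulus; test concentration not given here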
[3] = P. aeruginosa biofilm formation inhibitors, primary screen, PAO1 strain, BacTiter-Glo luminescence, LB-PBS (AID 1144); settings: 12 h, higher = more signal
[4] = CREB reporter modulators without forskolin, primary screen, cell-based, PC12, CRE-LacZ reporter, unstimulated (AID 1145); settings: no forskolin, luminescence, 4.5 h, higher = more signal, called active from +8 up or from −8 down
[5] = CREB reporter modulators under forskolin, primary screen, cell-based, PC12, CRE-LacZ reporter, forskolin-stimulated (AID 1146); settings: luminescence, 4.5 h, higher = more signal, called active from +8 up or from −8 down;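 note: PC12 cells with 6xCRE LacZ reporter stimulated by forskolin 10 µM; beta-galactosidase reporter signal reflecting CREB driven transcription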
[6] = target: Streptavidin (Streptomyces avidinii) (UniProt P22629); assay: streptavidin binders on small-molecule microarray, primary screen, artefact control for SMM compound annotation, biophysical, 635/667 nm fluorescence (AID 1147); settings: streptavidin binding, higher = more signal;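 note: signal reflects streptavidin binding to arrayed compounds as a control protein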
Chain of Streptavidin (Streptomyces avidinii) (P22629 whole entry, looked up): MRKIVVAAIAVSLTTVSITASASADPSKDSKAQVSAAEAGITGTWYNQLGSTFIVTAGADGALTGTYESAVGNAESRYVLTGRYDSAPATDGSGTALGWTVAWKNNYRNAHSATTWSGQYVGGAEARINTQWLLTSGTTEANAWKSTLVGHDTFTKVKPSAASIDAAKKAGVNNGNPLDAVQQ

[7] = small-molecule binders of probe aInhba, primary screen, biochemical, small-molecule microarray, 635/667 nm fluorescence (AID 1148); settings: higher = more signal;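 note: score merges 667nm spot fluorescence with signal-to-noise for antibody binding to printed compounds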
Torsin-1A (Homo sapiens) [8] = target: Torsin-1A (Homo sapiens) (UniProt O14656); assay: torsin A binders from cell lysate, primary screen, small-molecule microarray, wild-type, 635/667 nm (AID 1149); settings: COS7 hTOR1A-WT lysate, 635 nm fluorescence, higher = more signal
Chain of Torsin-1A (Homo sapiens) (O14656 whole entry, looked up): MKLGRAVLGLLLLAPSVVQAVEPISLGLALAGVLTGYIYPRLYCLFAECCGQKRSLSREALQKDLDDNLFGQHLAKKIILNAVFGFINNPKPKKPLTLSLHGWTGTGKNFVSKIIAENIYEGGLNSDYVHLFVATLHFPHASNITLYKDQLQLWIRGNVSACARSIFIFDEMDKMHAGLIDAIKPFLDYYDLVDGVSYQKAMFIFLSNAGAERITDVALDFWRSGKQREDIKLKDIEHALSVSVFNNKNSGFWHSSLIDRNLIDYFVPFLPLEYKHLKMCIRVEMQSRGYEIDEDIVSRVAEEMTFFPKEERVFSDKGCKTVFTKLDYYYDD

Torsin-1A (Homo sapiens) [9] = target: Torsin-1A (Homo sapiens) (UniProt O14656); assay: small-molecule binders of mutant TOR1A in lysate, primary screen, cell lysate, small-molecule microarray, COS7 lysate, 635/667 nm fluorescence (AID 1150); settings: COS7 hTOR1A mutant lysate, 635 nm fluorescence, higher = more signal;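 note: score pools 667 nm emission and signal to noise measuring lysate protein binding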
[10] = system: Sonic hedgehog protein (Shh); assay: small-molecule binders of Shh protein, primary screen, biochemical, small-molecule microarray, 635/667 nm fluorescence (AID 1151); settings: small-molecule microarray binding, 635 nm fluorescence; higher = more signal;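 note: Shh protein binding to compounds spotted on small-molecule microarray slides; score combines spot fluorescence intensity with signal-to-noise across triplicate slides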

Row | SMILES | composite z-score [1] | z-score [2] | z-score [3] | z-score [4] | z-score [5] | composite z-score [6] | composite z-score [7] | composite z-score (Torsin-1A (Homo sapiens) [8]) | composite z-score (Torsin-1A (Homo sapiens) [9]) | composite z-score [10]
1 | O=C1C2C=CC(C(O)C3CCCCC3)N(Nc3ccccc3F)C2C(=O)N1c1ccccc1 (stereo not given) | 0.442 | -2.88 (inactive) | -0.469 (inactive) | 0.826 (inactive) | -0.904 (inactive) | 1.5 | 0.448 | 0.258 | 1.12 | -0.324
2 | [N-]=[N+]=Nc1ccccc1C[C@@]1(C(=O)NCc2ccccc2)N=C(c2ccc(OCCCO)cc2)O[C@@H]1c1ccccc1 | 0.967 | -5.24 (inactive) | -1.15 (inactive) | 1.4 (inactive) | -1.99 (inactive) | 0.877 | 0.175 | 0.324 | 0.506 | 0.242
3 | COC(=O)[C@@]1(Cc2ccc(F)cc2)[C@H]2c3cc(C(=O)N4CCCC4)n(Cc4ccc(C(F)(F)F)nc4)c3C[C@H]2CN1C(=O)c1ccccc1 | 0.406 | -2.55 (inactive) | 0.193 (inactive) | 0.197 (inactive) | -0.388 (inactive) | 1.99 | -0.025 | 1.45 | 1.14 | -0.388
4 | Cc1ccc(S[C@]2(C(=O)NC(C)C)CC(=O)N(Cc3ccccc3)[C@@H]2c2ccc(CO)cc2)cc1 | -0.394 | -2.19 (inactive) | -1.55 (inactive) | -0.295 (inactive) | 0.12 (inactive) | -0.375 | -0.143 | -1.65 | -1.5 | -0.501
5 | COC(=O)C(CC#Cc1ccc2c(c1)[C@]1(C(=O)N2)[C@H](C(=O)N2CCCCCCC2)[C@H]2C(=O)O[C@H](c3ccccc3)[C@H](c3ccccc3)N2[C@@H]1c1ccc(OCCO)cc1)C(=O)OC | 2.02 | -0.873 (inactive) | 1.02 (inactive) | -0.581 (inactive) | -0.546 (inactive) | 4.12 | 1.97 | 3.57 | 3.65 | 2.05
